IDH1 R132H inh = blocks human mutant IDH1 R132H enzyme | O75874 | IDH1-R132H enzyme, NADPH consumption, diaphorase/resazurin fluorescence | Potency, µM (titrated, usually from 76.6 µM), most hits filed as inhibitors | 390,000 compounds, 0.093% hits | AID 602179; further: nearly all actives have a fitted effect of over 65% in size
Target sequence (O75874 whole entry R132H, stated change not applied): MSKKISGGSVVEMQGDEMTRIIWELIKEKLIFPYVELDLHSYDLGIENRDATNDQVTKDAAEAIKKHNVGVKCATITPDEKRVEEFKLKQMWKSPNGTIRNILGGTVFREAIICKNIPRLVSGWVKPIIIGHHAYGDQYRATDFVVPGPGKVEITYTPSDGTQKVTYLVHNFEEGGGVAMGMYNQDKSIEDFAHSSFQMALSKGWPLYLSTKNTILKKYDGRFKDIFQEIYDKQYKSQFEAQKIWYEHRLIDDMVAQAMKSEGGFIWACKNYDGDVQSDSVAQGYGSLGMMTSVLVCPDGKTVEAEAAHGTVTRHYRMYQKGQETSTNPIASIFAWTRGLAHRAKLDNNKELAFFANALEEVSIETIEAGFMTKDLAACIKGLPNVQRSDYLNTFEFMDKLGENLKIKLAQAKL
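IDH1-R132H (0.5 ug/mL dispensed) in pH 7.5 Tris buffer was preincubated 30 min with compound, then given a substrate mix of 0.016 mM NADPH and 2 mM alpha-KG for 80 min at room temperature; remaining NADPH was read by diaphorase/resazurin fluorescence.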
PGK inhibitor = inhibitors of T. brucei phosphoglycerate kinase. PGK/GAPDH coupled, Kinase-Glo luminescence, 60 min. Potency, µM (highest dose often 57.5 µM), usual class: inhibitors. 380,000 compounds, 0.043% hits; further: nearly all actives have a fitted effect of over 60% in size
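Luminescent ATP detection (Kinase-Glo Plus) follows a 60-minute room-temperature incubation, with wells lacking PGK as controls. Buffer: 100 mM TEA (pH 7.6), 5 mM MgCl2, 0.01% Tween-20. Coupling enzyme GAPDH (100 nM final) supplies unstable 1,3-BPG in-well.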
Vif-A3G inh = blocks the Vif interaction with human APOBEC3G | Q9HC16 | HeLa A3G-eYFP + Vif (tagged APOBEC3G with the HIV-1 protein that degrades it), YFP fluorescence, overnight | Potency, µM (top dose mostly 46.1 µM), usual class: inhibitors | 410,000 compounds, 0.076% hits | AID 602310; further: nearly all actives have a fitted effect of over 60% in size
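HeLa cells stably expressing Vif and C-terminally eYFP-tagged A3G, seeded overnight at 37 deg C, then exposed to compound by pintool overnight at 37 deg C. Rise in yellow fluorescence (Ex 488/Em 500-530, Acumen) marks blocked Vif-driven A3G degradation.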
LDHA block = inhibitors of human lactate dehydrogenase A | P00338 | purified LDHA, NADH/diaphorase-resazurin fluorescence; active compounds read low | activity change, % (values are at about 110 or 230 µM) | 480,000 compounds, 0.15% hits | AID 1347041; in the data active means activity change below about -30%; inconclusive means mostly about -25% to -30%
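Remaining NADH was detected by diaphorase (0.133 mg/mL) converting 37 µM resazurin to fluorescent resorufin, read at 0 and 20 minutes. The preceding 5-minute room-temperature reaction used 2 nM LDHA, 0.2 mM sodium pyruvate and 0.06 mM NADH at pH 7.4.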
Vif-APOBEC3F blk = inhibitors of Vif-A3F interaction; HeLa A3F-eYFP + Vif (tagged APOBEC3F with the HIV-1 protein that degrades it), YFP fluorescence increase; Potency, µM (top dose mostly 46.1 µM); 390,000 compounds, 0.2% hits; further: nearly all actives have a fitted effect of over 65% in size
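Fluorescence increase (Ex 488/Em 500-530) after overnight compound treatment at 37 deg C flags inhibition of Vif-driven A3F-eYFP loss in stable HeLa A3F-eYFP/Vif cells seeded overnight beforehand.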
Pin1 inhibitor = human Pin1 inhibition; Q13526; Pin1 FP peptide displacement, HiFluor488, 10 min; Potency, µM (top dose mostly 115 µM), hits mostly inhibitors; 390,000 compounds, 0.009% hits; active means well fitted inhibition curve with a large enough effect in the polarisation, with a control signal flat, not every such curve was filed as active; inconclusive means small, poorly fitted or top-dose-only effect, or effect the other way, or a change in a side signal; inactive means no such curve, though single readings can be large or run the other way; the % refers to the polarisation
Target sequence (Q13526 whole entry, looked up): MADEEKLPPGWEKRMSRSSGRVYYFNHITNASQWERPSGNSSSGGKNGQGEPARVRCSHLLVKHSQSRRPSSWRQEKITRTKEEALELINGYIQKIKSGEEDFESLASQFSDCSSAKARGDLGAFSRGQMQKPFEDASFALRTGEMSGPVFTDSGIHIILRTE
A number is an active result; – = inactive; ? = inconclusive; · = not tested or not shown; ! = a repeat was not active. Only some compounds are listed: those with a hit (about 0.49% of all), similar ones and a draw of the others. Unless noted, the call rests on the fitted dose curve; in most records, active means well fitted curve in the direction sought with a large enough effect; inconclusive means small, poorly fitted or top-dose-only effect, or another doubt; inactive means no such curve, though single readings can be large; an effect the other way counts as inactive or inconclusive.

SMILES	IDH1 R132H inh	PGK inhibitor	Vif-A3G inh	LDHA block	Vif-APOBEC3F blk	Pin1 inhibitor
CCN1/C(=C/c2cccc[n+]2C)Sc2ccc(OC)cc21	–	–	?	–	25µM	–
Cc1ccc(N2C(=O)[C@@H]3[C@H](C2=O)[C@H]2C=C(C(=O)c4ccccc4)C=CN2[C@@H]3C(=O)c2ccc(Cl)cc2)cc1	–	–	–	–	11µM	–
O=C(NCC(c1ccco1)N1CCCCC1)c1cc(=O)c2ccccc2o1 (configuration not stated)	·	·	·	–	·	·
COc1ccc(-c2ccc3[nH]c4c(c3c2)CCN2C(=O)[C@@H]([C@H](C)O)[C@@H](N(C)C(=O)Nc3ccc(F)cc3)C[C@@H]42)cc1	–	–	–	-31	–	·
O=C(NCC(c1ccco1)N1CCOCC1)c1cc(=O)c2cc(Br)ccc2o1 (configuration not stated)	·	·	·	-31	·	·
CN(C)c1cc(CNC(=O)Nc2nnc(C3CC3)s2)ccn1	·	·	·	–	·	·
COc1ccc(C(=O)C=Cc2ccc(OCc3ccccc3)c(OC)c2)cc1OC	–	–	–	–	–	·
COc1ccc(-n2c(C)cc(/C=C3\SC(=S)NC3=O)c2C)cc1	–	–	–	–	10µM	?
Clc1ccccc1OCCCCN1CCNCC1	–	–	–	-41	–	–
Cc1ccc2c(c1)N(C)/C(=C/c1cccc[n+]1C)S2	–	–	?	–	11µM	–
CCCn1nc(C(=O)NC(c2cccs2)C(C)C)c2ccccc2c1=O (configuration not stated)	·	·	·	–	·	·
CCN(CC)c1ccc(/C=C/c2ccnc3ccccc23)cc1	·	·	11µM	–	·	·
CCCCn1c(NC(=O)c2ccco2)c(S(=O)(=O)c2ccc(C)cc2)c2nc3ccccc3nc21	–	–	?	–	25µM	?
CCN(CC)C(=O)c1sc2c(c1C)c(=O)n(-c1ccc(OC)cc1OC)c(=O)n2CC(=O)c1ccccc1	–	–	–	–	–	–
Cc1ccc(N(CC(=O)O)CC(=O)O)cc1	·	·	·	–	·	·
COc1cc(N=Nc2cccc(S(N)(=O)=O)c2)c2ccccc2c1N	–	–	?	–	25µM	?
O=C(NCc1ccco1)C(c1ccccc1)N(C(=O)Cc1cccs1)c1ccccc1 (configuration not stated)	–	–	–	–	–	–
Cc1ccc(NC(NC(=O)c2ccccc2C)C(Cl)(Cl)Cl)c(C)c1 (configuration not stated)	·	·	·	–	·	·
Cc1nn(-c2ccccc2)c(C)c1CN(C)C(=O)CNC(=O)c1ccc(Oc2ccccc2)cc1	·	·	·	–	·	·
COc1ccc(N=Cc2c(O)n(-c3ccc(OC)cc3)c(=O)c3ccccc23)cc1	–	–	–	–	11µM	–
CC(=O)Nc1ccc(NC(=O)C/C(C)=N/NC(N)=S)cc1	–	–	–	–	7.9µM	–
CC(C(=O)N1CCCc2ccccc21)N1CCN(c2ccccn2)CC1 (configuration not stated)	–	–	–	-38	–	?
COc1ccc(N/C=C\C(=O)c2ccc(C)cc2)cc1OC	–	–	–	–	?	?
Cc1ccc(NC(=O)/C=C/c2ccc([N+](=O)[O-])s2)c(C)c1	–	–	?	–	10µM	–
COc1ccc(NC(=O)N(C)C[C@@H]2Oc3cc(Br)ccc3S(=O)(=O)N([C@H](C)CO)C[C@H]2C)cc1	–	–	–	-35	–	·
SMILES	IDH1 R132H inh	PGK inhibitor	Vif-A3G inh	LDHA block	Vif-APOBEC3F blk	Pin1 inhibitor
COc1cc(NS(=O)(=O)c2ccc(NC(=S)NC(=O)/C=C/c3ccc(OC)c(OC)c3)cc2)ncn1	?	?	–	–	–	–
CCN=C(N/N=C/c1ccc([N+](=O)[O-])cc1)SC	–	–	–	-110	–	–
O=C1c2ccccc2-c2nc3ccccc3cc21	–	–	–	–	2.82µM	–
COc1cc(/C=C2\CC(C(C)(C)C)C/C(=C\c3cc(OC)c(OC)c(OC)c3)C2=O)cc(OC)c1OC (configuration not stated)	–	–	8.9µM	–	?	–
Cc1ccc(CNc2nc3ccc(Cl)cc3n3nnnc23)cc1	–	–	–	–	7.08µM	?
NS(=O)(=O)c1ccc(N2N=C(c3ccccc3)CC2c2cccc(F)c2)cc1 (configuration not stated)	–	–	–	–	–	?
CCCCNc1c(-c2ccc(OC)c(Sc3ccc(OC)cc3)c2)nc2cnccn12	–	–	–	–	–	–
CCN(CC)C(=O)c1sc2c(c1C)c(=O)n(Cc1ccccc1)c(=O)n2Cc1cc(C)ccc1C	–	–	–	–	–	–
CN(C)c1ccc(/C=C/c2ccnc3ccc(-c4ccccc4)cc23)cc1	·	·	7.1µM	–	·	·
CCOC(=O)CCc1ccc(NC(=O)/C=C/c2ccc([N+](=O)[O-])o2)cc1	–	–	7.94µM	–	11.2µM	–
CCN1CCc2c(sc(-n3cccc3)c2CNC(=O)NCc2ccc(C)cc2)C1	·	·	·	–	·	·
Oc1cccc(Nc2nc(O)c(/C=C3\C=Nc4ccccc43)s2)c1	–	–	4.5µM	–	11µM	?
O=C(C1=C[C@@H]2[C@H]3C(=O)N(c4cccc(Cl)c4)C(=O)[C@H]3[C@@H](C(=O)c3ccc(Cl)cc3)N2C=C1)c1ccccc1	–	–	–	–	–	?
CCOC(=O)c1c(-c2ccccc2)csc1/N=C/C1C(=O)CCCC1=O	–	–	–	–	–	?
CCC(C)(C)NC(=O)/C=C/c1ccc(OC)c(OC)c1	·	·	·	–	·	·
Cc1sc2nc(C3CCCCC3)nc(SCC(=O)N3CC(=O)Nc4ccccc43)c2c1C	–	·	–	–	–	–
Cc1cccc(NC(=S)N/N=C/c2ccc([N+](=O)[O-])s2)c1	–	–	?	–	–	–
N#Cc1c(-c2ccc(F)cc2)cc(-c2ccccc2)nc1SCC(=O)NCC(=O)O	–	–	–	-80	–	·
Cc1[nH]n(-c2ccc(F)cc2)c(=O)c1CCC(=O)Nc1ccc(C#N)cc1	·	·	·	-30	·	·
CCOC(=O)/C(C#N)=C/C=C1/C=CC=CN1C	–	–	–	–	–	–
NS(=O)(=O)c1cc(C(=O)NC2CCSc3ccccc32)ccc1Cl (configuration not stated)	–	1µM	–	-66	–	·
CCOc1cccc(-c2nnc3n2N=C(c2ccc4c(c2)OCO4)CS3)c1	·	·	·	–	·	·
CCN(CC)c1nc(C)c(C(=S)Nc2cc([N+](=O)[O-])ccc2Cl)s1	–	–	–	–	11µM	?
CCCOc1cc(N(CC)CC)ccc1/C=C(/C#N)c1nc2ccc(C)cc2[nH]1	–	–	?	–	3.2µM	?
Nc1ccc(C(=O)N/N=C/c2cn(Cc3ccc(F)cc3)c3ccccc23)cc1	–	–	–	–	–	–
CC(=O)N1CCN(S(=O)(=O)c2cccc(C(=O)OCC(=O)N3CC(=O)Nc4ccccc43)c2)CC1	–	–	–	–	–	–
COc1ccc(C(NC(=O)CSc2ccc3c(c2)OCCCO3)c2ccc(OC)cc2)cc1	·	·	·	–	·	·
CC(=O)N(Cc1ccco1)CC1C(C)C=C(C)CC1C (configuration not stated)	·	·	·	–	·	·
CCC(C)Nc1nc(N)c([N+](=O)[O-])c(Nc2ccccc2OC)n1 (configuration not stated)	–	–	–	–	–	–

Screening results deposited in PubChem BioAssay by National Center for Advancing Translational Sciences (NCATS).
